The whole screen tested about 52,000 compounds, of which about 1,700 (3.3%) were called active. Only a selection was taken, and actives are over-represented in it overall. Unmarked numbers belong to inactive results. No stated cut-off is given here; in the data, active means survival mostly below about 52% (no sharp cut-off); inactive means mostly above about 56%.
Test system: Wild type
Test: growth inhibition of S. aureus wild type versus tarO mutant, primary screen, teichoic acid synthesis inhibitors, RN4220, OD600 (AID 463173)
Details: S. aureus RN4220 wild type/DeltatarO growth, OD600, 18 h, stronger effect = lower value, screened at 18.75 µg/mL (by protocol)

| SMILES | survival |
| --- | --- |
| COc1cccc(-c2ccnc3c(-c4ccc(F)cc4)c(C)nn23)c1 | 99% |
| CCOc1ccc(NC(=O)N(Cc2c[nH]c3ccccc23)C2CCCCC2)cc1 | 79% |
| COc1ccc(NC(=O)C2CCN(C(=O)c3sc4nc[nH]c(=O)c4c3C)CC2)cc1Cl | 85% |
| Cc1ccc2nc(/C(C#N)=C/c3ccccc3F)[nH]c2c1 | 46% |
| Cc1ccc(OCC(=O)Nc2ccc(OCc3cc(=O)n4cccc(C)c4n3)cc2)cc1C | -6% (active) |
| CCCCNC(=O)C1CCN(S(=O)(=O)CCC)CC1 | 83% |
| Cc1ccc(NC(=O)Cn2cc(C(=O)C3CCCCC3)c3ccccc32)cc1 | 87% |
| CC(C)(C)OC(=O)N1CCC(c2nnc(SCc3ccccc3Cl)o2)CC1 | -2% (active) |
| Cc1cc(C)n(-c2nc3cc(Cl)ccc3nc2N2CCN(c3cccc(C)c3C)CC2)n1 | -1% (active) |
| Cc1nn(C(=O)c2ccccc2)c(C)c1S(=O)(=O)N1CCCCCC1 | 80% |
| CCOc1ccc(C(=O)NCCc2sc(-c3ccc(C)cc3)nc2C)cc1 | -3% (active) |
| Cc1ccccc1C(=O)Nc1sc2c(c1C(=O)N1CCC(C)CC1)CCC(C)C2 (configuration not stated) | 0% (active) |
| CCOC(=O)c1cnc2ccc(C)cc2c1Nc1ccc(OCc2ccccc2Cl)cc1 | 4% (active) |
| O=C(CSc1nc2ccsc2c(=O)n1Cc1ccc(F)cc1)NCc1ccc(Cl)cc1 | 81% |
| COc1ccc(NC(=O)c2cc3c(-c4ccccc4F)nn(C)c3s2)c(OC)c1 | 38% |
| Cc1ccc(C(C(=O)NC2CCCCC2)N(C)Cc2ccccc2)cc1 (configuration not stated) | -1% (active) |
| O=C(c1cccs1)c1cn(CCOc2ccccc2Cl)c2ccccc12 | 80% |
| Cc1cc(C)cc(OCc2ccc(C(=O)Nc3ccccc3F)o2)c1 | 72% |
| COc1cccc(OC)c1Cn1nnc2c(=O)[nH]c(C3CCN(C(=O)c4ccccc4)CC3)nc21 | 76% |

| SMILES | survival |
| --- | --- |
| COc1ccccc1CNC(=O)c1ccc(CN2CC(=O)N3CCCCC3C2=O)cc1 (configuration not stated) | 72% |
| O=C(Cn1cc(S(=O)(=O)N2CCN(c3ccccc3F)CC2)c2ccccc2c1=O)Nc1ccc(F)cc1Cl | 129% |
| Cc1ccc(-c2nc(CCNC(=O)C(=O)Nc3ccc(C)cc3C)cs2)cc1 | 53% |
| CCN1CCN(CCCNC(=O)Cn2c(-c3cccs3)cc3cc(F)ccc32)CC1 | 126% |
| Cc1ccc(-c2noc(-c3ccc(N4CCN(C)CC4)c([N+](=O)[O-])c3)n2)cc1 | 85% |
| COc1ccc2c(c1)CCc1c(C(=O)Nc3c(C)nn(Cc4ccccc4C)c3C)noc1-2 | 26% |
| CCOC(=O)c1c(NC(=O)COc2ccc(Cl)cc2Cl)sc2c1CCCCC2 | 76% |
| CCCc1cc(=O)[nH]c(SCc2nc(-c3ccc(C)cc3)no2)n1 | 73% |
| CCC(C)Nc1sc(S(=O)(=O)CC)nc1S(=O)(=O)c1ccc(C)cc1 (configuration not stated) | 78% |
| CCN(CC)CCNC(=O)c1[nH]c2ccccc2c1Sc1ccc(Cl)cc1 | 42% |
| CN(C)CCNC(=O)c1ccc(-n2c(-c3ccccc3)cc3c2CCCCC3)cc1 | 17% |
| CCOC(=O)c1c(-c2ccccc2)oc2ccc(NS(=O)(=O)c3ccc(C)cc3)cc12 | 28% |
| COc1cccc(NC(=O)C2CC(=O)N(c3ccc(Br)cc3)C2)c1 (configuration not stated) | 63% |
| COc1ccc(NC(=O)c2cc3c(C)nn(-c4ccccc4)c3s2)c(OC)c1 | 63% |
| Cc1ccc(C)c(NC(=O)Cn2c(=O)n(CC3CCCO3)c(=O)c3ccccc32)c1 (configuration not stated) | 119% |
| COc1ccc(NC(=O)CS(=O)CC(=O)Nc2cc(OC)ccc2OC)cc1 (configuration not stated) | 107% |
| Cc1cccc(NC(=O)c2c(NC(=O)c3ccco3)sc3c2CCC(C)C3)c1 (configuration not stated) | 73% |
| CCc1ccc(CNC(=O)c2ccc(-c3nc(CSc4ccc(C)cc4)c(C)o3)cc2)cc1 | 63% |
| CCOc1cc(C(=O)OCc2cc(=O)n3c(C)csc3n2)cc(OCC)c1OCC | -3% (active) |

| SMILES | survival |
| --- | --- |
| Fc1cc(Br)ccc1Nc1c2c(nc3nc(-c4cccs4)nn13)CCCC2 | 0% (active) |
| Cc1ccc(CN2c3ccccc3-c3nc(SCC(=O)Nc4c(C)cc(C)cc4C)ncc3S2(=O)=O)cc1 | 133% |
| CSc1cccc(NC(=O)N2CCN(c3cc(-c4noc(C)n4)ccc3C)CC2)c1 | 74% |
| O=C(CCC1CCCC1)N1CCN(C(=O)Cc2ccccc2)CC1 | 94% |
| COc1ccccc1CNC(=O)c1oc2ccc3c(c2c1C)C(=O)CC(C)(C)O3 | 59% |
| Cn1nc(-c2ccc(N3CCCCC3)c(NC(=O)c3ccc(Cl)cc3)c2)c2ccccc2c1=O | 80% |
| Cc1ccc(-n2ncc3c(Nc4ccc(Oc5ccccc5)cc4)ncnc32)cc1 | 74% |
| CCOc1ccc(-n2c(=O)c3c(C)c(C(=O)N(C)C)sc3n(Cc3cc(C)ccc3C)c2=O)cc1 | -3% (active) |
| CCCN(CCC)S(=O)(=O)c1ccc(C(=O)N2CCn3c4c(c5cc(C)ccc53)CCCC42)cc1 (configuration not stated) | 82% |
| CCN(CC)CCN(C(=O)c1ccco1)c1nc2c(C)cccc2s1 | 98% |
| COc1ccc(OCC(O)Cn2c(C(C)C)nc3ccccc32)cc1 (configuration not stated) | 107% |
| COc1ccccc1CNC(=O)CSC1=Nc2ccccc2N=C(c2ccc(F)cc2)C1 | 73% |
| CC(C)CN(CC(C)C)c1nc(-c2ccc(Cl)cc2)nc2ccccc12 | -1% (active) |
| COc1ccc(-n2nc3cc(C)c(NC(=O)COc4cccc(C)c4)cc3n2)cc1 | 78% |
| Cc1cccc(NC(=O)C(Cc2ccccc2)n2cccc2)c1C (configuration not stated) | 84% |
| COc1ccc(OC)c(NC(=O)N2c3ccccc3Sc3ccccc32)c1 | 19% |
| CCC(Sc1nc2ccncc2[nH]1)C(=O)Nc1cc(Cl)ccc1C (configuration not stated) | 126% |
| CCOc1ccccc1C(=O)N1CCc2cc(OC)c(OC)cc2C1COc1ccc2c(C)cc(=O)oc2c1 (configuration not stated) | 76% |
| CC(=O)Nc1cccc(NC(=O)C(=O)NCCc2csc3nc(-c4ccccc4F)nn23)c1 | 57% |
